Shown are actives, neighbours in structure and some others; about 3.9% of the full set was active somewhere.
SKKanGAS inh – S. pyogenes SKKanGAS growth inhibitors in kanamycin, primary screen, streptokinase expression inhibitor project, SKKanGAS strain, BacTiter-Glo luminescence; 6 h; inhibition, % at 7.5 µM; hit rate 1.3% among 300,000; AID 1662, 2009;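 active means mean replicate score, as percent of positive control median, at least 50; inconclusive means mean below 50 but one replicate at or above 50; inactive means mean and every replicate below 50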;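 further: strain carries kanamycin resistance gene driven by streptokinase promoter and grows in 40 µg/ml kanamycin; loss of luminescence reflects streptokinase promoter inhibition or plain growth inhibition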
WT yeast gro inh – growth inhibition of WT strain, primary screen, mitochondrial fusion inhibitor project, WT and mutant strains, chemical genetic | mitochondrial fusion phenotypic screen | inhibition, % at 10 µM | hit rate 2.1% among 190,000; in the data active means inhibition above about 58%; tested in S. cerevisiae
Platelet DG rel – inhibitors of platelet dense granule secretion, primary screen, cell-based, MLPCN, human platelets; AID 1663, 2009; human platelet-rich plasma, SFLLRN dense granule ATP release, luminescence; hit rate 0.22% among 300,000; inhibition, %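 (compounds screened at 7.5 µM in platelet-rich plasma)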;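 active means mean replicate score, as percent of positive control, at or above 50; inconclusive means mean below 50 but at least one replicate at or above 50; inactive means mean and every replicate below 50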
PHOSPHO1 inh – PubChem AID 1565; inhibition, % at 13.3 µM; recombinant PHOSPHO1, absorbance phosphatase assay; Phosphoethanolamine/phosphocholine phosphatase (Homo sapiens), Q8TCT1; hit rate 1.1% among 290,000; in the data active means inhibition above about 60%
Target sequence (Q8TCT1 whole entry, looked up): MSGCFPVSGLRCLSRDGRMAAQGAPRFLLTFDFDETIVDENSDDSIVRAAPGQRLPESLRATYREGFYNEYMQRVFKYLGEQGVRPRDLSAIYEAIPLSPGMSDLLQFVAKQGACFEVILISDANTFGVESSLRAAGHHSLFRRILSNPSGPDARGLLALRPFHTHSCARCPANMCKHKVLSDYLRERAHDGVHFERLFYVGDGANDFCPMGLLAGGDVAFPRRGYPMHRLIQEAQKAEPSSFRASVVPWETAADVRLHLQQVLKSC
Rtt109 HAT inh – inhibitors of C. albicans Rtt109/Vps75 HAT, primary screen, biochemical, ThioGlo CoA-SH fluorescence, plate reader | purified Rtt109/Vps75, 4 h | inhibition, % at 34.9 µM | Histone acetyltransferase RTT109 (Candida albicans (strain SC5314 / ATCC MYA-2876)), … | AID 540336, 2011 | hit rate 0.16% among 330,000;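 active means inhibition of at least 50% in every replicate; inconclusive means best replicate reaches 50% inhibition but some replicates fall short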
Target sequence (Q5AAJ8 whole entry, looked up): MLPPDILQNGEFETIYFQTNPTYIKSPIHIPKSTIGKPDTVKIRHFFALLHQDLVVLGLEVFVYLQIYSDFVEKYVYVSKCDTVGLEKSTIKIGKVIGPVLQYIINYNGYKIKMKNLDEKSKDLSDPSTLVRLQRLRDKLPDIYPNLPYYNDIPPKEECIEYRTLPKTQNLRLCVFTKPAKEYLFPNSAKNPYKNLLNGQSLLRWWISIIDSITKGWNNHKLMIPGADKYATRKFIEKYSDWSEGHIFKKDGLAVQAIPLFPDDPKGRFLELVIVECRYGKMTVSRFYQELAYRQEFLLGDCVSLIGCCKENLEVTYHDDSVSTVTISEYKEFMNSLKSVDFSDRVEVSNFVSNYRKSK
TPT1 inhibitor – Candida albicans TPT1 enzyme inhibitors, primary screen, biochemical, fluorescence polarization; tRNA 2'-phosphotransferase TPT1 (Candida albicans SC5314); recombinant caTPT1, FP RNA substrate dephosphorylation; inhibition, % at 5 µM; hit rate 0.81% among 300,000; AID 1962, 2009;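 active means inhibition above the mean of all tested compounds plus 3 SD, set per screening campaign, cut at about 24% in these data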
Hits are given with their value; . = inactive; ? = inconclusive; / = no result shown.

SMILES	SKKanGAS inh	WT yeast gro inh	Platelet DG rel	PHOSPHO1 inh	Rtt109 HAT inh	TPT1 inhibitor
COCCN(C(=O)Cc1cccs1)C(C(=O)NC1CCCC1)c1cc(OC)c(OC)c(OC)c1 (stereo not drawn)	.	.	.	62	.	.
Cc1ccccc1OCC(=O)Nc1ccc(N2CCN(C)CC2)c(Cl)c1	.	/	.	.	.	.
CCOc1ccccc1NC(=O)COC(=O)C1CC(=O)N(c2c(C)cccc2C)C1 (stereo not drawn)	.	/	.	.	.	.
O=C1c2ccccc2C(=O)N1CCSc1n[nH]c(=S)s1	.	.	.	98.8	.	.
COc1ccccc1NS(=O)(=O)c1cccc(NC(=O)Nc2ccc(Cl)cc2)c1	54.6	.	.	.	.	.
COc1ccc(Cl)cc1NC(=O)CN(C)C(=O)CCc1nc2ccccc2c(=O)[nH]1	/	/	/	/	.	/
CN1CC(=O)Nc2ccc(F)cc2C1=O	.	60	.	.	.	.
COc1ccc(C(=O)Nc2ccc(Cl)cc2C(=O)NCCN2CCOCC2)cc1	.	71	.	.	.	.
CC(=O)NC(=S)NNC(=O)C(c1ccccc1)c1ccccc1	80	.	.	.	.	.
NS(=O)(=O)c1cc2c(cc1Cl)NC(CC1CCCC1)NS2(=O)=O (stereo not drawn)	.	/	.	.	.	.
CCOC(=O)c1cc2c(N)c(C(=O)c3cc(C#N)c(SC)nc3C)sc2nc1C	.	.	.	.	61.8	.
O=C(NCc1ccncc1)C(=O)NCC(c1ccco1)N1CCN(c2ccc(F)cc2)CC1 (stereo not drawn)	.	.	.	.	53	.
Cc1ccc(CNC(=O)COc2cc(O)c3c(c2)OC(C)(C)CC3=O)cc1	.	/	.	.	.	.
CCCCOc1ccc(CONS(=O)(=O)c2ccc(NC(C)=O)cc2)cc1Cl	.	74	.	.	.	.
COc1cc(-c2nc3ccc4ccccc4c3c3c2CCC3)ccc1O	.	79.1	.	.	.	.
Cc1ccc(SC(C)C(=O)Nc2ccccc2C(=O)N2CCOCC2)cc1 (stereo not drawn)	.	.	.	.	.	.
Cc1ccc(C(=O)/C=C/c2cc(Br)cc(Br)c2O)o1	66	/	.	.	.	.
O=c1[nH]c(=O)n(CCCc2ccccc2)cc1-c1ccccc1	/	/	/	/	.	/
COc1cccc(/C=C(/C#N)c2ccc(F)cc2)c1OCc1cccc(C(=O)O)c1	.	.	.	.	.	.
Cc1ccc(-n2nnnc2SCC(=O)c2cc(C)n(CC3CCCO3)c2C)cc1 (stereo not drawn)	.	.	.	74.4	.	.
COC(=O)C(NNc1ccccc1)(NC(=O)c1cccc(F)c1)C(F)(F)F (stereo not drawn)	.	.	.	99	.	.
Cc1ccc(NC(=O)CCNS(=O)(=O)c2ccc3c(c2)CCC(=O)N3)c(Br)c1	.	/	.	.	.	.
O=C(NN=C1c2ccccc2-c2ccccc21)c1cccc(Br)c1	72	.	.	.	.	.
Cc1ccc(OCc2n[nH]c(=S)n2C2CCCCC2)cc1	.	66.1	.	90.6	.	.
CCc1cc(C(=O)OC)c(NC(=O)CN2CCN(C(=O)c3ccco3)CC2)s1	.	/	.	.	.	.
SMILES	SKKanGAS inh	WT yeast gro inh	Platelet DG rel	PHOSPHO1 inh	Rtt109 HAT inh	TPT1 inhibitor
CCCCCc1ccc(OCCOCCn2c[n+](C)c3ccccc32)c(CCCCC)c1	84.5	96.5	.	.	80.5	/
CN(C)CCNC(=S)Nc1ccccc1C(C)(C)C	.	.	.	.	.	.
CC(=O)c1cccc(NC(=O)CCc2nc3sc4c(c3c(=O)[nH]2)CCCC4)c1	.	/	.	/	.	.
CCOC(=O)N1CCN(CC(=O)N2c3ccccc3Sc3ccccc32)CC1	.	/	.	.	.	.
CCCCCCP(=O)(O)c1ccccc1	.	61	.	.	/	.
Cc1ccccc1OCC(=O)Nc1ccc(NC(=O)c2ccco2)cc1	.	.	.	67	.	.
Cc1ccc(C(=O)CN(CCC(=O)O)S(=O)(=O)c2ccc([N+](=O)[O-])cc2)cc1	/	/	/	/	.	.
CCN1/C(=C/c2ccc3cc(C)ccc3[n+]2C)Sc2ccc3sccc3c21	/	95	/	.	.	/
O=C(N/N=C/c1ccccn1)c1[nH]c2ccc([N+](=O)[O-])cc2c1-c1ccccc1	?	65	.	.	.	.
N=c1c[n+](N2CCOCC2)[n-]o1	.	.	.	.	56	.
CCOC(=O)c1ccc(NC(=S)NCCc2ccccc2)cc1	.	.	.	.	.	.
Cc1cc[n+](CC(=O)c2ccc(NC(=O)c3ccccc3)cc2)c2ccccc12	.	61	.	.	.	.
COc1cc(/C=N/NC(=O)C23CC4CC(CC(C4)C2)C3)cc(Br)c1O	.	.	.	.	.	.
CCOC(=O)C1C(=O)C=C(c2ccc(C)cc2)CC1c1ccccc1 (stereo not drawn)	.	.	.	.	.	.
CCOc1ccc(C(C)=O)cc1COC(=O)c1ccc2c(c1)NC(=O)CS2	/	/	/	/	.	/
O=C(Cc1cccs1)N(Cc1cccs1)C1(C(=O)NC2CCCC2)CCCCC1	.	.	.	.	.	.
Cc1ccc(-n2c(-c3cccnc3)n[nH]c2=S)c(C)c1	.	.	.	60.1	/	.
CCOC(=O)c1cnc(SC)nc1Sc1ccccc1Cl	.	67	/	.	.	.
CC1CCCC(NC(=S)Nc2ccc(SC(F)F)cc2)C1C (stereo not drawn)	108	.	.	.	.	.
O=C1SC(c2ccccc2)=N/C1=C/c1ccco1	.	.	.	72.9	.	.
Cc1ccc(-n2cc(CN3CCN(Cc4nccn4C)CC3)c(-c3cccc(C)c3)n2)cc1	.	66	.	.	.	.
COC(=O)CSc1nnc(NC(=O)c2ccc3c(c2)OCO3)s1	52	/	.	.	.	.
Cc1cc(NCCCn2ccnc2)n2nc(-c3ccc(Cl)cc3)cc2n1	.	.	.	.	.	.
Cc1ccc(N/C=C/C(=O)c2cccs2)cc1	.	.	51.6	.	.	.
CC(C)N=c1cc2n(-c3ccc(Cl)cc3)c3ccccc3nc-2cc1Nc1ccc(Cl)cc1	98	/	.	/	.	.
SMILES	SKKanGAS inh	WT yeast gro inh	Platelet DG rel	PHOSPHO1 inh	Rtt109 HAT inh	TPT1 inhibitor
CC(C)CNC(=O)C1CC(=O)OC12CCCCC2 (stereo not drawn)	.	.	.	.	.	.
Cc1cc(C(F)(F)F)nn1Cc1n[nH]c(=S)n1-c1cccc(Cl)c1	.	.	.	84	.	.
CCCN1C(=O)S/C(=C\c2ccc(N3CCOCC3)cc2C)C1=O	/	.	/	.	/	/
S=C(Nc1ccccc1)N1CCn2cccc2C1c1cccnc1 (stereo not drawn)	.	.	.	.	.	.
COc1ccc(S(=O)(=O)Nc2ccccc2C)cc1C(=O)N1CCOCC1	.	.	.	.	.	.
COc1ccc(OC)c(C(C(=O)NC2CCCCC2)N(C(=O)c2snc(C(N)=O)c2N)c2ccccc2OC)c1 (stereo not drawn)	.	/	.	.	.	.
Fc1ccc2c(c1)C1C=CCC1C(c1cc3c(cc1Br)OCO3)N2 (stereo not drawn)	73.1	.	.	.	.	.

Compound activity as filed in PubChem BioAssay.
